# KB-3-1 tox: kills parental KB-3-1 adenocarcinoma cells; KB-3-1 viability, CellTiter-Glo ATP luminescence, 72 h; Potency, µM (titrated, usually from 46.1 µM), usual class: cytotoxic; hit rate 1.4% among 400,000; AID 1347075; also: nearly all actives have a fitted effect of over 60% in size
#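 Using CellTiter-Glo luminescence, growth of non-resistant KB-3-1 adenocarcinoma cells is assessed 72 h after pin-tool compound addition at 37 °C. Normalized responses across the concentration series yield fitted curves.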
# HT1080NT lethal: kills 2HG-producing HT-1080-NT fibrosarcoma cells; AID 686970; HT-1080-NT fibrosarcoma viability, CellTiter-Glo ATP luminescence, 48 h; hit rate 1.6% among 360,000; Potency, µM (doses to about 46.1 µM), without a hit: at the top dose activity, negative = less viability, most hits filed as cytotoxic;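 also: NT is the 2HG producing partner of a matched IDH1 knockdown line; 0% = DMSO-treated cells and -100% = media-only wells without cells; nearly all actives have a fitted effect of over 55% in size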
#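 HT-1080-NT fibrosarcoma cells (2HG-overproducing), 750 cells/well in RPMI with 5% FBS, dosed after 2 h and incubated 48 h at 37C. CellTiter-Glo luminescence normalized to DMSO and no-cell wells; concentration-response curves fitted and classed.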
# HT1080 IDH1KD tx: toxicity to HT-1080 IDH1 knockdown cells (counter line); HT-1080 IDH1 knockdown viability, ATP luminescence, 48 h; Potency, µM (doses to about 46.1 µM), inactives show at the highest dose activity, negative = toxicity, hits mostly cytotoxic; hit rate 2% among 360,000;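 also: 0% = DMSO wells and -100% = cell-free medium wells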
#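 In this qHTS, HT-1080 cells depleted of IDH1 are exposed for 48 h at 37 °C to compound titrations. Toxicity is scored from CellTiter-Glo luminescence, with DMSO as full viability and medium alone as none.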
# KB-V1 MDR tox: KB-V1 MDR subline cytotoxicity; KB-V1 MDR cells viability, CellTiter-Glo, 72 h; Potency, µM (titrated, usually from 46.1 µM), actives largely listed as cytotoxic; hit rate 3.4% among 400,000; AID 1347076; also: nearly all actives have a fitted effect of over 60% in size
#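 KB-V1, DMEM (no phenol red) + 10% FBS; cpd pin-transferred, titration series; 72 h, 37 degrees C; CellTiter-Glo, luminescence. Data normalized, curve-fit.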
# TDP1 cell noCPT: qHTS for Inhibitors of human tyrosyl-DNA phosphodiesterase 1 (TDP1): qHTS in cells in absence of CPT | Potency, µM (titrated, usually from 46.2 µM), for inactives: at the top dose activity change, negative = growth inhibition, most hits filed as inhibitors | hit rate 15% among 420,000 | AID 686978, 2013 | DT40 Tdp1-/- hTDP1 cells, no CPT, ATP luminescence, 48 h; also: nearly all actives have a fitted effect of over 55% in size
#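 Luminescent ATP content (CellTiter-Glo) served as the growth readout. Knockout chicken DT40 cells expressing human TDP1 were exposed to compounds without camptothecin for a minimum 48 hr at 37 °C.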
# TDP1 cell CPT: growth inhibition of DT40 Tdp1-/-;hTDP1 cells with camptothecin (screen for TDP1 inhibitors); hit rate 12% among 420,000; Potency, µM (top dose mostly 46.2 µM), for the others: at the highest dose activity change, negative = growth inhibition, most hits filed as inhibitors; chicken DT40 Tdp1-/-;hTDP1 cells + 20 nM CPT, ATP luminescence, 48 h; also: nearly all actives have a fitted effect of over 55% in size
#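 Cell growth measured by CellTiter-Glo luminescence after a minimum 48 h, 37 C compound exposure with 20 nM CPT in Tdp1-knockout DT40 cells stably expressing hTDP1, seeded 400/well; qHTS titration format.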
# * = called active by the depositor; i = inactive; ? = inconclusive; . = not tested or not shown; ! = not active in a repeat; [ ] = dose if it differs, or a comment. Only some compounds are listed: those with a hit (about 19% of all), similar ones and a draw of the others. Calls follow the shape of the dose curve; as a rule, active = well fitted curve in the direction sought with a large enough effect; inconclusive = small, poorly fitted or top-dose-only effect, or another doubt; inactive = no such curve, though single readings can be large; an effect the other way counts as inactive or inconclusive. Unless noted, % is scaled to controls: 0 for no effect and ±100 for the full control effect; potency is read from the fitted curve at half-maximal effect.
SMILES,KB-3-1 tox,HT1080NT lethal,HT1080 IDH1KD tx,KB-V1 MDR tox,TDP1 cell noCPT,TDP1 cell CPT
COc1ccc(CCNS(=O)(=O)c2ccc(Br)cc2)cc1OC,i,-8.7%,-9.0%,i,6.0%,-3.3%
CC(=O)c1cccc(NC(=O)c2nc(-c3ccccc3)n(-c3cccc(Cl)c3)n2)c1,i,.,.,i,13µM*,16.4µM*
CCC(CC)c1nnc(NC(=O)Cc2c[nH]c3ccccc23)s1,i,-17.7%,-5.5%,i,23.1µM*,25.9µM*
O=C(c1[nH]c(C(F)(F)F)nc1-c1ccccc1)N1CCC(C(O)(c2ccccc2)c2ccccc2)CC1,i,1.2%,-18.9%,i,?,2.2%
COc1cccc(-c2cc3nc(C)c(C)c(N4CCN(C(=O)c5ccoc5)CC4)n3n2)c1,i,-0.5%,9.1%,i,8.2µM*,13µM*
COc1ccc(OC)c(NC(=O)[C@H](CSCc2ccccc2)N2Cc3ccccc3C2=O)c1,i,.,.,i,?,20.6µM*
COc1ccc(NC(=O)c2cccc(NC3=NC4CS(=O)(=O)CC4S3)c2)cc1Cl (stereo not given),i,-0.2%,-1.0%,i,4.5%,-15.9%
CN(C(=O)COC(=O)/C=C/c1ccc(S(=O)(=O)N2CCc3ccccc32)cc1)C1CCS(=O)(=O)C1 (stereo not given),i,1.0%,11.1%,i,-6.5%,-4.9%
COc1ccc(NC2=Nc3cccc4cccc2c34)cc1,i,-1.4%,-10.5%,?,25.9µM*,?
COc1ccc(S(=O)(=O)NCCc2sc(-c3cccnc3)nc2C)c(F)c1,i,.,.,?,.,.
CCC1C(=O)NCCN1C(=O)c1ccc2nc(Cc3cccc(Cl)c3)oc2c1 (stereo not given),i,0.9%,-1.7%,?,?,-7.7%
Cc1ccc(S(=O)(=O)NCc2ccccc2)cc1C(=O)N1CC(C)CC(C)C1 (stereo not given),i,8.2%,1.4%,13µM*,18.4µM*,?
Cc1nc2ccccn2c1/C(O)=C1\C(=O)C(=O)N(CCCn2ccnc2)C1c1ccncc1 (stereo not given),i,0.0%,0.2%,i,-16.9%,-1.3%
CC(=O)c1ccc2c(c1)c(C#N)c1ccccc1[n+]2[O-],?,-4.6%,-6.4%,i,18.4µM*,13µM*
C[C@@H]1CN([C@@H](C)CO)S(=O)(=O)c2ccc(-c3cccc(C#N)c3)cc2O[C@@H]1CN(C)C(=O)c1ccc(F)cc1,i,25.6%,-27.9%,i,20.6µM*,?
COc1ccc(-c2ccc(C(=O)Nc3ccc(OC)nc3)c3occc23)c(C)c1,?,?,?,i,14.6µM*,0.366µM*
O=C(Cc1ccccc1)N[C@@H]1c2ccccc2CC[C@@H]1OCc1ccccc1,i,0.3%,-3.7%,i,-17.6%,-23.1%
CCc1ccc(N(CC(=O)N2CCCC2)S(C)(=O)=O)cc1,i,-7.3%,-5.9%,i,?,3.9%
COc1ccc(-c2cc(NC(C)=O)c3ncc(-c4ccc(F)cc4)n3c2)cc1OC,i,-3.0%,-19.5%,i,14.6µM*,23.1µM*
CN1CCCC1CN1CCCC1 (stereo not given),i,6.8%,25.5%,i,-2.0%,-11.7%
CCCCCC(=O)Nc1nc(C)c(-c2csc(Nc3cc(Cl)ccc3C)n2)s1,i,?,?,i,18.4µM*,?
O=C(CS(=O)(=O)c1ccccc1)Nc1ncc([N+](=O)[O-])s1,i,10.8%,14.3%,i,-9.1%,-2.9%
CN1CCOCCOCCN(C)C1=O,i,5.0%,4.5%,i,-10.1%,-15.9%
CCCCCC(=O)Nc1nc(C)c(-c2csc(Nc3cc(OC)ccc3OC)n2)s1,?,?,?,i,2.91µM*,4.11µM*
COc1ccc(S(=O)(=O)N2CCCC2CNC(=O)C(=O)Nc2ccc(F)cc2)cc1 (stereo not given),i,-1.6%,-5.6%,i,?,?
SMILES,KB-3-1 tox,HT1080NT lethal,HT1080 IDH1KD tx,KB-V1 MDR tox,TDP1 cell noCPT,TDP1 cell CPT
CCOC(=O)c1cccc(NS(=O)(=O)c2ccc(-c3coc(C)n3)cc2)c1,i,.,.,i,?,1.2%
COc1ccccc1N1CCN(C(=O)c2ccc(S(=O)(=O)N3CCCC3)cc2)CC1,?,15.9%,20.7%,i,16.4µM*,?
COc1ccc(OC)c(S(=O)(=O)N2CCC(NC(=O)c3ccccc3)CC2)c1,i,11.7%,7.0%,i,?,-6.6%
CCCCCCC(=O)Nc1nc(C)c(-c2csc(Nc3cc(OC)ccc3OC)n2)s1,i,-10.0%,-28.9%,i,18.4µM*,?
Cc1ccc(S(=O)(=O)CCC(=O)Nc2nc3c(s2)CCCC3)cc1,?,-28.7%,-18.3%,i,29.1µM*,?
CC(=O)c1c(C)[nH]c(C(=O)OCC(=O)N(Cc2ccccc2)C(C)(C)C)c1C,i,-7.7%,-6.5%,i,?,?
CCCn1c(=O)c2sccc2n2c(CCCC(=O)Nc3cccc(CC)c3)nnc12,.,.,.,.,?,23.1µM*
CCN1CCN(c2cc(=O)n(Cc3ccc(F)cc3)c(=O)[nH]2)CC1,i,2.4%,4.8%,i,1.7%,0.6%
CSc1ncc(C(=O)Nc2cc(C)ccc2C)c(C)n1,i,12.8%,13.0%,i,13.0%,-6.9%
CC1(NC(=O)Cc2c(Cl)cccc2Cl)CCS(=O)(=O)C1 (stereo not given),i,2.2%,-0.3%,i,14.9%,2.3%
O=C(c1ccccc1)N1N=C(c2ccco2)CC1c1cccs1 (stereo not given),i,6.9%,13.6%,i,20.6µM*,?
CCOc1ccc(N(Cc2cc3cc(C)ccc3[nH]c2=O)C(=O)c2cccc(Cl)c2)cc1,i,.,.,i,?,9.2µM*
Cc1ccc(NC(=S)NCc2ccccc2)c(C)c1,i,6.7%,10.0%,i,?,23.1µM*
O=C1CN(C(=O)/C=C/c2ccc(Br)cc2)CCN1,i,13.5%,8.3%,?,0.4%,3.1%
O=C(NCc1cccc(Cl)c1)c1cnc(N2CCCCC2)c2ccccc12,i,.,.,i,25.9µM*,16.4µM*
